Measured values taken from PubChem BioAssay (NCATS).
Results filed as inconclusive are left out. Calls of active or inactive are those of the source. Unless noted, calls come from the whole dose curve; as a rule, active = well fitted curve in the direction sought with a large enough effect; inconclusive = small, poorly fitted or top-dose-only effect, or another doubt; inactive = no such curve, though single readings can be large; an effect the other way counts as inactive or inconclusive.

Assays:
[1] = biological target: Lysosomal acid glucosylceramidase (Homo sapiens) (UniProt P04062); experiment: Glucocerebrosidase-p2 (AID 348; in the data active = potency below about 10 µM; note: potency is the fitted concentration of half-maximal effect); settings: purified GBA, blue fluorogenic substrate, 40 min
Chain of Lysosomal acid glucosylceramidase (Homo sapiens) (P04062 whole entry, looked up): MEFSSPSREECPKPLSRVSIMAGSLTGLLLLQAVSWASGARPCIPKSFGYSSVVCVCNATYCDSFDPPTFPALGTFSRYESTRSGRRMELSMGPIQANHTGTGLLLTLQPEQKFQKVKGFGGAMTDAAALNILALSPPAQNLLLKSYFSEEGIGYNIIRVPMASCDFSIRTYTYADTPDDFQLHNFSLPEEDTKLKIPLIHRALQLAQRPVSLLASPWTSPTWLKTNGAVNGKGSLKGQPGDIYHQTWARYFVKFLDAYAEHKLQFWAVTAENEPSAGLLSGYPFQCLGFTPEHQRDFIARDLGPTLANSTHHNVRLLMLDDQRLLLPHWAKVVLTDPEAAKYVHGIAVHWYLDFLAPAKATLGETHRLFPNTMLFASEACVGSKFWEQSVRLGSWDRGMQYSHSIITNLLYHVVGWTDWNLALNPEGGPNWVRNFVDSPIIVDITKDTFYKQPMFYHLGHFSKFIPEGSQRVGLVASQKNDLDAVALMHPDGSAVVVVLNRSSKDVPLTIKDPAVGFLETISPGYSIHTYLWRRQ
How it was run: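 Compounds titrated from 0.6 nM upwards against 0.2 nM enzyme in pH 5.9 citric acid/KH2PO4, taurocholate, tween-20; blue fluorogenic substrate 80 uM, 40 min room temperature, stopped and read Ex 365/Em 440 for AC50.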

[2] = AP1 Signaling Pathway (AID 357; active = well fitted curve in either direction with a large enough effect, not every such curve was filed as active; note: % is set by controls: 0 for no effect and ±100 for the full control effect); settings: ME-180 AP-1-bla reporter, EGF-induced, beta-lactamase ratio, 5 h; at 7.69 µM (top of the series) unless noted
How it was run: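 In this screen, ME-180 cells in Opti-MEM with 0.5% dialyzed FBS received EC50 EGF and compound titrations for 5 h. AP-1 reporter beta-lactamase was detected via CCF4 ratio, giving AC50 for positive and negative modulators.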

[3] = biological target: Cytochrome P450 1A2 (Homo sapiens) (UniProt P05177); experiment: p450-cyp1a2 (AID 410; calls by dose curve; note: potency is the fitted concentration of half-maximal effect;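 for activity change, negative = inhibition: -100% = full effect of reference inhibitor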); settings: recombinant CYP1A2, luciferin-ME demethylation, luminescence; series mostly up to 57 µM
Chain of Cytochrome P450 1A2 (Homo sapiens) (P05177 whole entry, looked up): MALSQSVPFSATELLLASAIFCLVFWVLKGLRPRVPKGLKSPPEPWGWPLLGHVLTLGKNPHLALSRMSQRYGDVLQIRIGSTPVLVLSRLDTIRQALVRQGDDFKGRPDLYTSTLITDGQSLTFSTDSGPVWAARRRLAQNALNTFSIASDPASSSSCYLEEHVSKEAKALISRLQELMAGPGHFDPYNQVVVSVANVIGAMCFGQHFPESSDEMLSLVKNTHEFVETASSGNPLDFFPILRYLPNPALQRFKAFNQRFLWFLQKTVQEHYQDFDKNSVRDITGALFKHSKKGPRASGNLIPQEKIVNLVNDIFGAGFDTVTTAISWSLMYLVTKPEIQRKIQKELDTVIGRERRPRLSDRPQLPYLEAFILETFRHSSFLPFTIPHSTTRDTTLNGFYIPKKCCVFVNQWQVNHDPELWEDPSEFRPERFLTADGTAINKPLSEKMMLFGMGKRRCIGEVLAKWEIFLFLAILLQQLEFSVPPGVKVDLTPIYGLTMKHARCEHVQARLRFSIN
How it was run: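 Human CYP1A2 (20nM) demethylated Luciferin-ME at its Km (100uM) in 100mM KPO4. After 10 min compound preincubation, NADPH regeneration ran the reaction 60 min at room temperature. Luciferin was read by luminescence, normalized to 57 uM furafylline.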

[4] = NFAT Signaling Pathway (AID 444; active = well fitted curve in either direction with a large enough effect, not every such curve was filed as active;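 note: carbachol stimulus at about its EC50 of 1 µM final; % is set by controls: 0 for no effect and ±100 for the full control effect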); settings: Jurkat NFAT-bla M1, carbachol, beta-lactamase ratio, 5 h; at 7.69 µM (top of the series) unless noted
How it was run: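 Read-out: CCF4 FRET ratio (460 nm/530 nm) after 1 h RT dye loading, used for %activity and AC50 from titration series. Cells: Jurkat NFAT-β-lactamase/M1 line, treated with compound plus 1 uM carbachol for 5 h, 37 °C.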

[5] = Stat Signaling Pathway (AID 446; active = well fitted curve in either direction with a large enough effect, not every such curve was filed as active;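 note: ME-180 cervical cancer cells given 40 pM IL-6 alongside compound; SIE-controlled beta-lactamase reporter measured as 460/530 nm FRET emission ratio; % is set by controls: 0 for no effect and ±100 for the full control effect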); settings: ME-180 SIE beta-lactamase reporter, IL-6 stimulated, 5 h; at 7.69 µM (top of the series) unless noted
How it was run: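 Screening format detects activators and inhibitors alike: ME-180 SIE-bla cells stimulated at 40 pM IL-6 for 5 hrs with compound, then dual-emission beta-lactamase read at 405 nm excitation.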

[6] = biological target: Glucocorticoid receptor (Homo sapiens) (UniProt P04150); experiment: GR-EFC Redistribution (AID 451; calls by dose curve; note: potency is the fitted concentration of half-maximal effect); settings: CHO-K1 GR-EFC translocation, beta-gal luminescence, 2 h
Chain of Glucocorticoid receptor (Homo sapiens) (P04150 whole entry, looked up, the tested form may be a part): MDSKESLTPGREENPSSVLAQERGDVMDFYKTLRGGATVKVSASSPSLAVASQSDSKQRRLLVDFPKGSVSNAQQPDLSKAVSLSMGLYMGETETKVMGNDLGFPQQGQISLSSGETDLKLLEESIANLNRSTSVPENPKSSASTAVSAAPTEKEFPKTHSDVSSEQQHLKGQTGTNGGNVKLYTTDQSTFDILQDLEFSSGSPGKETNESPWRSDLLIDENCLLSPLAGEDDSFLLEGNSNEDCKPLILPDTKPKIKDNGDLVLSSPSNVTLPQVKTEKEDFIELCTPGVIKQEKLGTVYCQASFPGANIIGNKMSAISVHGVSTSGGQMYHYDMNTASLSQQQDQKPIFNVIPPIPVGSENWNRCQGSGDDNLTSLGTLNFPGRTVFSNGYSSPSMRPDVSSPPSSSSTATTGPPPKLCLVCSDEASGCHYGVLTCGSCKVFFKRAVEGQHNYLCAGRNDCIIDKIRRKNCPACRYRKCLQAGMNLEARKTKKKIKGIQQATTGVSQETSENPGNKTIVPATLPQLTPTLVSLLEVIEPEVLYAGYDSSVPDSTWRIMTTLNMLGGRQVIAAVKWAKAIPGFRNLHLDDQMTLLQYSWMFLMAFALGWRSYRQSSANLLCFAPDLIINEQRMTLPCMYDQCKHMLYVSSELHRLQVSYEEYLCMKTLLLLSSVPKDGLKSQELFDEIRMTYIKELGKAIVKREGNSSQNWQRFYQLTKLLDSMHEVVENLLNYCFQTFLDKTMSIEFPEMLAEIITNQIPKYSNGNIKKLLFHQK
How it was run: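 Translocation of GR-ED fusion to nuclear EA restores b-gal, read by luminescence after 1 h room-temperature detection. Engineered CHO-K1 biosensor cells, 1,000/well, exposed 2 h at 37 C to titrations up to 46 uM final.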

[7] = biological target: Mitogen-activated protein kinase 10 (Mus musculus) (UniProt Q61831); experiment: JNK3 AlphaScreen Assay (AID 530; active = well fitted curve in either direction with a large enough effect, not every such curve was filed as active;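 note: kinase came from lysate of stimulated human HepG2 cells; signal reports phosphorylation of biotinylated GST-cJun 1-79 at Ser73 with 10 µM ATP; % is set by controls: 0 for no effect and ±100 for the full control effect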); settings: JNK3 lysate, c-Jun phosphorylation; series mostly up to 57.1 µM
How it was run: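 Room-temperature AlphaScreen kinase assay; pre-activated HepG2 lysate as JNK3 source, biotin-GST-cJun(1-79) substrate, 10 uM ATP, compound 15 min preincubation.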

[8] = biological target: 3',5'-cyclic-AMP phosphodiesterase 4B (Homo sapiens) (UniProt Q07343); experiment: qHTS Assay for Inhibitors of PDE-IV (AID 607; active = well fitted activation curve with a large enough effect in the main read-out, with a control signal flat, not every such curve was filed as active; note: % of control where 0% means no effect); settings: HEK293 ACTOne CNG channel cells, membrane potential fluorescence; series mostly up to 22.9 µM
Chain of 3',5'-cyclic-AMP phosphodiesterase 4B (Homo sapiens) (Q07343 whole entry, looked up): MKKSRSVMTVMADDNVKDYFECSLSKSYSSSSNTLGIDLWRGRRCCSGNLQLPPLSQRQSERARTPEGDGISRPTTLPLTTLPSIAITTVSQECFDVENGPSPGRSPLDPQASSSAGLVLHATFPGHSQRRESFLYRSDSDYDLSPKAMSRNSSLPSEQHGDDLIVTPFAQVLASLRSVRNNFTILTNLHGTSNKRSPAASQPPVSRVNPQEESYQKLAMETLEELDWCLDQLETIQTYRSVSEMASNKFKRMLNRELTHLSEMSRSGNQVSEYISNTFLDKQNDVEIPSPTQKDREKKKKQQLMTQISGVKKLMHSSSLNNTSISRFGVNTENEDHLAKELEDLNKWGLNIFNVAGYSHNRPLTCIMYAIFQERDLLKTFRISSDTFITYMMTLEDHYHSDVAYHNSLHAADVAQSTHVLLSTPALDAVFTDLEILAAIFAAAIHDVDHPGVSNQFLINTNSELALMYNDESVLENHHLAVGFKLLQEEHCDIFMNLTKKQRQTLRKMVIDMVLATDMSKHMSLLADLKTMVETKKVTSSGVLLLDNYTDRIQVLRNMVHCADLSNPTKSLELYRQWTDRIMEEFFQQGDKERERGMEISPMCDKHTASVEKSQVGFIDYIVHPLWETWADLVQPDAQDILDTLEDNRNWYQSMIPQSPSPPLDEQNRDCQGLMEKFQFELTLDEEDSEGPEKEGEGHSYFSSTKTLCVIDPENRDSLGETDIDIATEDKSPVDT
How it was run: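 The readout is membrane depolarisation from a cAMP-sensing CNG channel, detected with a potential dye at ex 535/em 590. Cells were HEK293-derived (endogenous PDE-IV) at 1000 cells/well, titrated up to 22.9 uM final.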

[9] = biological target: Cytochrome P450 3A4 (Homo sapiens) (UniProt P08684); experiment: qHTS Assay for Activators of Cytochrome P450 3A4 (AID 885); settings: recombinant CYP3A4, Luciferin-PPXE luminescence, 60 min; series mostly up to 57.1 µM; note: nearly all actives have a fitted effect of over 65% in size
Chain of Cytochrome P450 3A4 (Homo sapiens) (P08684 whole entry, looked up): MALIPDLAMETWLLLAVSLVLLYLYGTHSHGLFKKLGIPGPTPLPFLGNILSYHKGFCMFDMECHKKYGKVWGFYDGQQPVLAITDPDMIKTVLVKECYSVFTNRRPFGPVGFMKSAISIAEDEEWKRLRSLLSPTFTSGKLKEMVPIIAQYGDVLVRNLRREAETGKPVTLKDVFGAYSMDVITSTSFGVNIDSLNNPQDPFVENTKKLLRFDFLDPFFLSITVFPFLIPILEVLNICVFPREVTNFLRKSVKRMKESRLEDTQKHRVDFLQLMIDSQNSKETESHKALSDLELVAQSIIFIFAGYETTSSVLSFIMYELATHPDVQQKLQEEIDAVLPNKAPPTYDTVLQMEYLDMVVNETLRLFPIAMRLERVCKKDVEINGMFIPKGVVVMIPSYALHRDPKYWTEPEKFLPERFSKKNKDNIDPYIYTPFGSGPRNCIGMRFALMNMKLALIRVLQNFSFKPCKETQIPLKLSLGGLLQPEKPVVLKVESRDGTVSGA
How it was run: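 Steps: enzyme/substrate mix dispensed; compound added, 10 min RT; NADPH regeneration solution added, 60 min RT; luciferin detection buffer stops reaction; 20 min later luminescence measured.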

[10] = qHTS Assay for Lipid Storage Modulators (AID 1519; calls by dose curve); settings: Drosophila S3 cells, BODIPY lipid droplet/cell ratio, laser cytometry, cells loaded with oleic acid; for activity change, negative = inhibition: at 57.5 µM (top of the series)
How it was run: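 Cells seeded at 5,000 per well were treated with compounds over a concentration series and loaded with oleic acid (400 uM, as added). Lipid droplet fluorescence (488 nm excitation, 500-530 nm channel) was read by laser-scanning cytometry and normalized to 20 uM Triacsin C.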

[11] = biological target: Dual specificity protein kinase CLK4 (Homo sapiens) (UniProt Q9HAZ1); experiment: qHTS Assay for Inhibitors of CDC-like Kinase 4 (Kinase-Glo Assay) (AID 1770); settings: recombinant Clk4, Kinase-Glo ATP depletion luminescence; series mostly up to 66.7 µM; note: nearly all actives have a fitted effect of over 65% in size; note: potency is the fitted concentration of half-maximal effect
Chain of Dual specificity protein kinase CLK4 (Homo sapiens) (Q9HAZ1 whole entry, looked up): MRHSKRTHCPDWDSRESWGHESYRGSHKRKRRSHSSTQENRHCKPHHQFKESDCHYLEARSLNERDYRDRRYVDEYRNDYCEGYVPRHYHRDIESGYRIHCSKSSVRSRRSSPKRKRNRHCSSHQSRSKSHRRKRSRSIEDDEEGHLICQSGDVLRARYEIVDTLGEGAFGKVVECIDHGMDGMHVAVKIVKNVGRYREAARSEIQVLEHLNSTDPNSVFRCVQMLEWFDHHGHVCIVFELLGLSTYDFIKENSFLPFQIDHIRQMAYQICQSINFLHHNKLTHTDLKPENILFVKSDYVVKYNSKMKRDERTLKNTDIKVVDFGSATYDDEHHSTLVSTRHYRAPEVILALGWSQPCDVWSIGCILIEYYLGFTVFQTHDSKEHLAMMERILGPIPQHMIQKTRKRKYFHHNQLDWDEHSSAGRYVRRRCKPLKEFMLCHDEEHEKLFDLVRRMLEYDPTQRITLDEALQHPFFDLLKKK
How it was run: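 Recombinant human Clk4 (25 nM) phosphorylated RS repeat peptide (100 uM) with 1 uM ATP in Tris pH 7.5/MgCl2/EGTA/DTT/Triton buffer for 4.5 h at room temperature. Residual ATP was quantified by Kinase-Glo luciferase luminescence.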

[12] = biological target: Dual specificity protein kinase CLK4 (Homo sapiens) (UniProt Q9HAZ1); experiment: qHTS Assay for Inhibitors of CDC-like Kinase 4 (ADP-Glo Assay) (AID 1771); settings: recombinant CLK4, ADP-Glo luminescence; series mostly up to 80 µM; note: nearly all actives have a fitted effect of over 70% in size; note: potency is the fitted concentration of half-maximal effect
How it was run: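 Clk4 (25 nM) was incubated 1 hr at room temperature with 100 uM RS repeat peptide and 1 uM ATP in buffer with 2 mM MgCl2, 0.5 mM EGTA, 2.5 mM DTT. ADP formed was quantified by ADP-Glo luminescence.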

[13] = biological target: Dual specificity protein kinase CLK4 (Homo sapiens) (UniProt Q9HAZ1); experiment: qHTS Assay for Inhibitors of CDC-like Kinase 4 (ADP-FP Assay) (AID 1795); settings: Transcreener ADP fluorescence polarization; series mostly up to 50 µM; note: nearly all actives have a fitted effect of over 60% in size; note: potency is the fitted concentration of half-maximal effect
How it was run: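 Recombinant human Clk4 (6.25 nM) phosphorylated RS repeat peptide (100 uM) with 1 uM ATP in Tris pH 7.5/MgCl2/EGTA/DTT/Triton buffer for one hour. ADP was quantified by Transcreener competitive fluorescence polarization against an ADP calibration curve.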

[14] = biological target: Ubiquitin carboxyl-terminal hydrolase 1 (Homo sapiens) (UniProt O94782); experiment: Inhibitors of USP1/UAF1: Pilot qHTS (AID 504865); settings: purified USP1/UAF1, Ub-rhodamine cleavage fluorescence; series mostly up to 54.9 µM;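 note: rhodamine fluorescence freed from ubiquitin-rhodamine substrate followed over time; top concentration of the series differs between compounds; % is set by controls: 0 for no effect and ±100 for the full control effect; nearly all actives have a fitted effect of over 35% in size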
Chain of Ubiquitin carboxyl-terminal hydrolase 1 (Homo sapiens) (O94782 whole entry, looked up): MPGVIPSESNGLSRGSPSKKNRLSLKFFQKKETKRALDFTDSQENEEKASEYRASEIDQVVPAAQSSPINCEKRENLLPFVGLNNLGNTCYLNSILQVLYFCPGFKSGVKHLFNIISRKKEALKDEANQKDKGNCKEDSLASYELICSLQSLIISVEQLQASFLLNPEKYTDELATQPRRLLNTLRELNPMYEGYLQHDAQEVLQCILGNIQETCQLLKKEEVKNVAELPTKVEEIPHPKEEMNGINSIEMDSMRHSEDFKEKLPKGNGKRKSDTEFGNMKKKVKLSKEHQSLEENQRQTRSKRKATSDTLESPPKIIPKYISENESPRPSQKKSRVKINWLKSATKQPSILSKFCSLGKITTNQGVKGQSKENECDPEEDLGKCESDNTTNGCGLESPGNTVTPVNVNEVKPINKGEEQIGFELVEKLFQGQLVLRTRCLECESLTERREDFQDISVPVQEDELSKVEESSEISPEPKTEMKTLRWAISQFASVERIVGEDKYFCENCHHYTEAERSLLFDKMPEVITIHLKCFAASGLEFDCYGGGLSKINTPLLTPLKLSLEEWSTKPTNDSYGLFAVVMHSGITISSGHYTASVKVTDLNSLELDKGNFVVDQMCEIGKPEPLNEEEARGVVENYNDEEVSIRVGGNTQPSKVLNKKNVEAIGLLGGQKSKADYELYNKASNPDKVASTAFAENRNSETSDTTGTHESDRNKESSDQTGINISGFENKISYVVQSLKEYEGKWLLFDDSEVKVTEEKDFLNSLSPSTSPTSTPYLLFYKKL
How it was run: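 USP1/UAF1 complex (1nM) preincubated with compound 15 min at room temperature, then Ub-Rho substrate (150nM final) added. Fluorescence read kinetically at 480/540 nm, 6 reads every 60 seconds. Buffer: 50mM HEPES pH 7.8, 0.5mM EDTA, 0.1 mg/ml BSA, 1mM TCEP, 0.01% Tween-20.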

[15] = Primary qHTS for small molecule stabilizers of the endoplasmic reticulum resident proteome: Secreted ER Calcium Modulated Protein (SERCaMP) assay (AID 1508630); settings: SH-SY5Y GLuc-SERCaMP (Gaussia luciferase released on ER calcium loss) secretion, thapsigargin, luminescence; series mostly up to 38.4 µM; note: % is set by controls: 0 for no effect and ±100 for the full control effect
How it was run: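 GLuc-SERCaMP-expressing SH-SY5Y cells, pretreated 16 h with compound, are challenged with thapsigargin to empty ER calcium stores; after 4 h, coelenterazine is added directly to the medium and luminescence is imaged.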

[16] = biological target: Glucocorticoid receptor (Homo sapiens) (UniProt P04150); experiment: GR-GFP Redistribution (AID 450;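 active = compounds whose dose series gives a full or clear partial fitted curve of increased nuclear translocation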; note: potency is the fitted concentration of half-maximal effect); settings: U2OS GR-GFP nuclear translocation, laser cytometry, 2 h
[17] = biological target: Cytochrome P450 2C9 (Homo sapiens) (UniProt P11712); experiment: qHTS Assay for Inhibitors and Substrates of Cytochrome P450 2C9 (AID 883); settings: recombinant CYP2C9, luciferin-H luminescence, 60 min; series mostly up to 57.1 µM; note: nearly all actives have a fitted effect of over 60% in size; note: potency is the fitted concentration of half-maximal effect
Chain of Cytochrome P450 2C9 (Homo sapiens) (P11712 whole entry, looked up): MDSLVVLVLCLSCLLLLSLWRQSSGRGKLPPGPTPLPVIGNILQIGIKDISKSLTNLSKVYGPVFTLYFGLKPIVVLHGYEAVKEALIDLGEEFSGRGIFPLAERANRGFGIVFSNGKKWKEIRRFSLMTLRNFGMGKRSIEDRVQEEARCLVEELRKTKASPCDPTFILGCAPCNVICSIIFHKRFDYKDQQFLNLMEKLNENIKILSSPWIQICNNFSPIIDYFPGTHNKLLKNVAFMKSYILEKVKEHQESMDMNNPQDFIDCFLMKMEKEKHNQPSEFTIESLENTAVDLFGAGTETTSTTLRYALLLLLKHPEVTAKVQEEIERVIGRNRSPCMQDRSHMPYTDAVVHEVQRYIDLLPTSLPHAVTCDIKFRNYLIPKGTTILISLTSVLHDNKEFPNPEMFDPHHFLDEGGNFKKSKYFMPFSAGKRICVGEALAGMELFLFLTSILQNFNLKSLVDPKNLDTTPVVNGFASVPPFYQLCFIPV
How it was run: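 Inhibition of CYP2C9 is scored as loss of luminescence, with 57uM sulphaphenazole defining 100% inhibition. Substrate Luciferin-H is used at 100uM, equal to its KM; enzyme at 10nM in 25mM KPO4, 60 min at 37C with NADPH regeneration.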

[18] = biological target: Cytochrome P450 3A4 (Homo sapiens) (UniProt P08684); experiment: qHTS Assay for Inhibitors and Substrates of Cytochrome P450 3A4 (AID 884); settings: recombinant CYP3A4, Luciferin-PPXE luminescence; series mostly up to 57.1 µM; note: potency is the fitted concentration of half-maximal effect; nearly all actives have a fitted effect of over 50% in size
How it was run: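 20 nM human CYP3A4 with 25 uM Luciferin-PPXE (at KM) in 200 mM KPO4, preincubated 10 min with compound; NADPH regeneration started a 60 min RT reaction. Luciferin detected by luminescence, normalized to 57 uM ketoconazole as full inhibition.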

[19] = biological target: Cytochrome P450 2C19 (Homo sapiens) (UniProt P33261); experiment: qHTS Assay for Inhibitors and Substrates of Cytochrome P450 2C19 (AID 899); settings: recombinant CYP2C19, luciferin-H EGE luminescence; series mostly up to 57.1 µM; note: potency is the fitted concentration of half-maximal effect; nearly all actives have a fitted effect of over 60% in size
How it was run: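 5nM enzyme + 10uM Luciferin-H EGE (=KM), 50mM KPO4; cpd pin-transferred, 10 min 37C; NADPH regen, 60 min 37C; stopped w/ luciferin detection reagent, 20 min; luminescence. Normalized to 57uM ketoconazole (AC100).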

[20] = measured here: cell count channel max response
[21] = measured here: lipid channel max response

COc1ccc(Oc2ncc3nc(-c4cn(C)c5ccccc45)c(=O)n(C4CC4)c3n2)cc1
3.07%: max response [10, 21]
active: Potency [3] 12.6 µM
inactive: Potency [1] > 11.4 µM | activity change, negative = inhibition [2] -4.88% | activity change, negative = inhibition [4] 9.91% | activity, negative = inhibition [5] 19% | Potency [6] > 46 µM | outcome [7] | Potency [8] | Potency [9] | activity change, negative = inhibition [10] 2.32% | Potency [11] | Potency [12] | Potency [13] | Potency [14] | Potency [15]
3.6%: max response [10, 20]

COCCNc1ncncc1-c1c(C)noc1C
inactive: Potency [1] > 11.4 µM | activity change, negative = inhibition [2] 8.31% | Potency [3] | activity change, negative = inhibition [4] -1.26% | activity, negative = inhibition [5] 0.118% | Potency [16] > 46 µM | outcome [7] | Potency [8] | activity change, negative = inhibition [17] 23.1% [at 2.29 µM] | Potency [9] | activity change, negative = inhibition [10] 3.6% | Potency [11] | Potency [12] | Potency [13] | Potency [14] | Potency [15]
19.7%: max response [10, 20]
active: Potency [18] 5.01 µM
24.5%: max response [10, 21]

O=c1c(-c2cccs2)nc2cnc(N3CCOCC3)nc2n1Cc1cccs1
22.5%: max response [10, 20]
active: Potency [3] 15.8 µM
0.532%: max response [10, 21]
inactive: Potency [1] > 11.4 µM | activity change, negative = inhibition [2] 15.1% | activity change, negative = inhibition [4] -8.44% | Potency [16] > 9.22 µM | Potency [6] > 46 µM | outcome [7] | Potency [8] | Potency [9] | activity change, negative = inhibition [10] -15.7% | Potency [11] | Potency [12] | Potency [13] | Potency [14] | Potency [15]

COc1cccc(-c2nc(NCc3ccccc3)c3ccccc3n2)c1
2.86%: max response [10, 21]
inactive: Potency [1] > 11.4 µM | activity change, negative = inhibition [2] -17.6% | activity change, negative = inhibition [4] 0.742% | activity, negative = inhibition [5] -12.9% | Potency [16] > 46 µM | Potency [6] > 46 µM | outcome [7] | Potency [9] | activity change, negative = inhibition [10] -4.54% | Potency [14] | Potency [15]
10.5%: max response [10, 20]
active: Potency [3] 3.16 µM | Potency [17] 1.26 µM | Potency [19] 3.98 µM | Potency [11] 6.31 µM | Potency [12] 6.31 µM | Potency [13] 2.24 µM

O=c1c(-c2cc(F)cc(F)c2)nc2cncnc2n1-c1ccccc1
inactive: Potency [1] > 11.4 µM | activity change, negative = inhibition [2] -15.8% | activity change, negative = inhibition [4] -2.26% | activity, negative = inhibition [5] -16.9% | Potency [6] > 46 µM | outcome [7] | activity change, negative = inhibition [10] 6.93% | Potency [11] | Potency [12] | Potency [13] | Potency [14] | Potency [15]
28.7%: max response [10, 21]
22.2%: max response [10, 20]
active: Potency [3] 12.6 µM
